Experiment [1] is described as follows: inhibitors of TNFa-induced NFkB p65 translocation, primary screen, imaging, HUVEC, MLSMR starter and 10KST1 sets (AID 438;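 active = inhibition above 20% together with a positive visual image hit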;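 note: compound added about 3h40 before a 20 min TNFalpha stimulation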;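 for inhibition: signal is the nuclear over cytoplasmic p65 intensity ratio per well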). The settings on record: HUVEC TNFa-induced p65 nuclear translocation; cell count: measured here: nuclei count (cytotoxicity indicator), at 2.08 µM; inhibition: at 2 µM, stronger effect = higher value, 0% TNFa-plus-vehicle, 100% no-TNFa wells.
Experiment [2] is described as follows: inhibitors of mutant huntingtin aggregation, primary screen, imaging, exon1htt(103Q)mCFP cells, high-content imaging (AID 483;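 active = visual image review flags a hit and inhibition of aggregation exceeds 20%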;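 note: compound exposure lasted 3 days before fixation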;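 for nuclei count: percent of the per-plate median nuclei count of sample wells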). The conditions noted are these: exon1htt(103Q)mCFP cell line, aggregate imaging, at 2 µM; inhibition of aggregation: stronger effect = higher value; nuclei count: measured here: cell count, toxicity.
Experiment [3] in a line: inhibitors of E-selectin induction by TNFa, primary screen, imaging, HUVEC, immunofluorescence, MLSMR starter and 10KST1 sets (AID 487;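 active = visually confirmed hit in the image check and inhibition above 20%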;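 for inhibition: signal is fraction of cell area covered by stained E-selectin grains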;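 for nuclei count: 100% = median nuclei count of all wells on the same plate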). The conditions noted are these: HUVEC TNFalpha-induced E-selectin immunofluorescence imaging, at 2 µM; inhibition: stronger effect = higher value; nuclei count: measured here: cell number, toxicity.
For experiment [4], the target named is Voltage-gated potassium channel subunit beta-2 (Rattus norvegicus) (UniProt P62483). Put plainly: KvBeta enzyme negative modulators, primary screen, biochemical, NADPH fluorescence (AID 622).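 Note: slope of raw intensity against log time taken from 70 to 1610 s.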 The conditions noted are these: recombinant KvBeta, 4-cyanobenzaldehyde reduction, at 10 µM, stronger effect = higher value.
Experiment [5] shares this target. Briefly: KvBeta positive modulators, primary screen, biochemical, NADPH fluorescence (AID 623;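 active = NADPH fluorescence slope more negative than the mean of all samples by about 3 SD, 99.7% confidence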;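 note: fluorescence intensity change per second fitted from 20 to 320 s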). The settings on record: Recombinant KvBeta, NADPH fluorescence decrease slope, 10 min; at 10 µM; stronger effect = lower value.
For experiment [6], the target named is Alpha-2C adrenergic receptor (Homo sapiens) (UniProt P18825). Briefly: modulators of alpha2C/GIRK thallium flux, primary screen, cell-based, HEK293 alpha2C/GIRK1/2 (AID 624;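 active = fluorescence slope after compound addition differing from the mean of all screened samples at 99.7% confidence, in either direction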;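 note: slope of fluorescence ratio to pre-addition baseline per second over 15 to 24 s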). The conditions noted are these: thallium flux BTC fluorescence, at 10 µM, actives lie on both sides.
Experiment [7] is described as follows: inhibitors of Sendai virus-induced IRF3 signaling, primary screen, TLR/RLR signaling modifier project, cell-based, Sendai virus stimulus, luciferase, 10K MLSCN set (AID 602276;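 active = inhibition at or above 50% at 10 µM; inactive = inhibition below 50%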;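 note: firefly luciferase from ISG56 promoter only with Renilla not read in this screen; 0% = Sendai virus plus DMSO and 100% = medium plus DMSO without virus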). The settings on record: HEK293 RL24 IRF3 luciferase reporter, at 10 µM, stronger effect = higher value.
Experiment [8] can be described thus: inhibitors of poly I:C-induced TLR3 signaling, primary screen, cell-based, poly I:C stimulus, luciferase, 10K MLSCN set (AID 602277;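 active = inhibition of the reporter signal at or above 50%; inactive = inhibition below 50%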). The settings on record: HEK293-TLR3 RL24 IRF3 luciferase reporter, at 10 µM, stronger effect = higher value. In general terms: A reporter such as luciferase makes a cellular process visible.

Structures are written as SMILES. The source made the active and inactive calls.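 Rule for the calls, unless noted: active = fluorescence slope higher than the sample average by over 3 SD (cut at about -0.22 in these data, passing the limit was not always enough); inactive = the rest.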

Sequence of Voltage-gated potassium channel subunit beta-2 (Rattus norvegicus) (P62483 whole entry, looked up): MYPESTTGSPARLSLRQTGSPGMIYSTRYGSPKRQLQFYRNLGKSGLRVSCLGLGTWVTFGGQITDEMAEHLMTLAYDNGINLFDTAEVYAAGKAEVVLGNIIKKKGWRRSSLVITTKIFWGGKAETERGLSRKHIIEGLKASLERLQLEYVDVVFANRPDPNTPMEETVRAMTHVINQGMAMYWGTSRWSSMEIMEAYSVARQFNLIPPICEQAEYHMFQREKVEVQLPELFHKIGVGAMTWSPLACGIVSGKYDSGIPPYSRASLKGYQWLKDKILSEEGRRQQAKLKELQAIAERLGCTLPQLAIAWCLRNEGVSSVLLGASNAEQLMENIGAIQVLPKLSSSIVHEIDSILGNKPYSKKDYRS
Sequence of Alpha-2C adrenergic receptor (Homo sapiens) (P18825 whole entry, looked up): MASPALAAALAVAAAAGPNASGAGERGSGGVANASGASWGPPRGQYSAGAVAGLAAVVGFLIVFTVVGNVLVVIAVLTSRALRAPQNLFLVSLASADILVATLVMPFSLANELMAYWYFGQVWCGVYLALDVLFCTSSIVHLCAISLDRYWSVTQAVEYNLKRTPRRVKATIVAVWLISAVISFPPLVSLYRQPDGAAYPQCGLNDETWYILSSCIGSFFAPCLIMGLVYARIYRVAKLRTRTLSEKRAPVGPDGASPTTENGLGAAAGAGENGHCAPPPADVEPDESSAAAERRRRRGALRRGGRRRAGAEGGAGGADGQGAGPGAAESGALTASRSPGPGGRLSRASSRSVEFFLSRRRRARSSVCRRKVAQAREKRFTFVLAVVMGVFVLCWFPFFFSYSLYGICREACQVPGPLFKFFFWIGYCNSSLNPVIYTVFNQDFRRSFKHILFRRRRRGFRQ

`C=CCn1c(COc2ccccc2)nnc1SCC(=O)C(C)(C)C`: the cell count in experiment [1] was 733. Besides, the inhibition in experiment [1] was 0.9% (inactive); in experiment [3], 7.8% (inactive); in experiment [7] it was 3.19% (inactive); in experiment [8], 22.7% (inactive). Moreover, the inhibition of aggregation in experiment [2] is -8.3% (inactive). Also, the nuclei count in experiment [2] came to 102%; in experiment [3] it was 98.4%. The fluorescence slope in experiment [4] is -0.449 (inactive). In addition, in experiment [5], the NADPH fluorescence slope is -3.9e-05 (inactive). In addition, the slope in experiment [6] is 0.00312 (inactive).

For the compound `CCOC(=O)c1sc2nc(NC(=O)C(C)(C)C)sc2c1C`, in experiment [1], the cell count worked out at 600. For the same compound, the inhibition in experiment [1] was 16.7% (inactive); in experiment [3], -25.6% (inactive); in experiment [7], -20.5% (inactive); in experiment [8], -150% (inactive). In experiment [2], the inhibition of aggregation is -3.3% (inactive). The figures for the nuclei count in experiment [2] and in experiment [3] were 112% and 104%, respectively. The fluorescence slope in experiment [4] is -0.496 (inactive). Besides, the NADPH fluorescence slope in experiment [5] is -2.5e-05 (inactive). Moreover, the slope in experiment [6] is 0.00604 (inactive).

On to `CC1(C)COCN1S(=O)(=O)c1ccc(C(=O)Nc2nnc(-c3ccc(Cl)s3)o2)cc1`, for which the cell count in experiment [1] worked out at 440. In addition, the inhibition was 10.8% (inactive) in experiment [1], -26.4% (inactive) in experiment [3], 49.1% (inactive) in experiment [7] and 36.9% (inactive) in experiment [8]. Moreover, the inhibition of aggregation in experiment [2] is -2.8% (inactive). In addition, the nuclei count in experiment [2] is 98.3%; in experiment [3], 93.8%. Also, the fluorescence slope in experiment [4] is -0.545 (inactive). Moreover, in experiment [5], the NADPH fluorescence slope was 1.8e-05 (inactive). For the same compound, the slope in experiment [6] is 0.00616 (inactive).

Consider `CN(C)CC(C(=O)c1ccccc1)c1ccccc1` (centres undefined), for which the cell count in experiment [1] is 460. The inhibition in experiment [1] was 2.4% (inactive); in experiment [3], 20.2% (inactive); in experiment [7] it was 11% (inactive); in experiment [8], 82.3% (active). For the same compound, the inhibition of aggregation in experiment [2] was -28% (inactive). Further, the nuclei count in experiment [2] was 13.4%; in experiment [3] it was 113%. In experiment [4], the fluorescence slope was -0.251 (inactive). Further, the NADPH fluorescence slope in experiment [5] was -1.2e-05 (inactive). Further, the slope in experiment [6] was 0.0054 (inactive).

In the case of `CN(Cc1ccccc1)C(=O)c1ccccc1NC(=O)c1ccco1`, the cell count in experiment [1] was found to be 349. The inhibition was -9.3% (inactive) in experiment [1], -102% (inactive) in experiment [3], -13.9% (inactive) in experiment [7] and 98.1% (active) in experiment [8]. Also, the inhibition of aggregation in experiment [2] is -4.5% (inactive). In addition, the nuclei count in experiment [2] was 86%; in experiment [3], 130%. The fluorescence slope in experiment [4] is -0.333 (inactive). In addition, the NADPH fluorescence slope in experiment [5] was -6e-05 (inactive). Moreover, the slope in experiment [6] was 0.00495 (inactive).

As for `COc1cc2c(cc1OC)-c1nnc(C)n1C1(CCCC1)C2`, the cell count in experiment [1] was 849. Besides, the inhibition in experiment [1] was 2.9% (inactive); in experiment [3], -70.9% (inactive); in experiment [7], 10.3% (inactive); in experiment [8] it was 1.68% (inactive). Moreover, the inhibition of aggregation in experiment [2] was -14.8% (inactive). For the same compound, the results for the nuclei count in experiment [2] and in experiment [3] were 132% and 120%, respectively. Besides, in experiment [4], the fluorescence slope is -0.606 (inactive). In addition, in experiment [5], the NADPH fluorescence slope was 3.2e-05 (inactive). Further, the slope in experiment [6] is 0.00696 (inactive).

With `CCc1ccccc1OCCCCN1CCCC1`, the cell count in experiment [1] came out at 454. In addition, the inhibition in experiment [1] is -4.1% (inactive); in experiment [3], -88.7% (inactive); in experiment [7], -4.55% (inactive); in experiment [8] it was -12.9% (inactive). Moreover, the inhibition of aggregation in experiment [2] is 10.6% (inactive). In addition, the nuclei count in experiment [2] was found to be 89.5%; in experiment [3], 75.1%. Further, in experiment [4], the fluorescence slope was -0.518 (inactive). Besides, in experiment [5], the NADPH fluorescence slope is -4.4e-05 (inactive). In experiment [6], the slope was 0.00548 (inactive).

In the case of `CCCCOC(=O)CNc1nnc(SCC(=O)OCC)[nH]c1=O`, in experiment [1], the cell count was 659. Also, the inhibition was -10.5% (inactive) in experiment [1], -32.4% (inactive) in experiment [3], 2.96% (inactive) in experiment [7] and -3.08% (inactive) in experiment [8]. In addition, the inhibition of aggregation in experiment [2] is 9.9% (inactive). Also, the results for the nuclei count in experiment [2] and in experiment [3] were 94.8% and 110%, respectively. In experiment [4], the fluorescence slope is -0.572 (inactive). Moreover, the NADPH fluorescence slope in experiment [5] is -7.9e-06 (inactive). Also, the slope in experiment [6] is 0.00508 (inactive).

On to `COc1ccc(S(=O)(=O)Nc2ccc(F)c(F)c2)cc1Cl`, for which, in experiment [1], the cell count was 723. Further, the inhibition in experiment [1] is 8.5% (inactive); in experiment [3] it was -8.3% (inactive); in experiment [7], 8.01% (inactive); in experiment [8] it was 31.5% (inactive). Also, the inhibition of aggregation in experiment [2] was 5.1% (inactive). The nuclei count stood at 102% in experiment [2] and 98.5% in experiment [3]. In addition, in experiment [4], the fluorescence slope was -0.496 (inactive). In addition, the NADPH fluorescence slope in experiment [5] was -1.9e-05 (inactive). For the same compound, the slope in experiment [6] was 0.0057 (inactive).

In the case of `Cc1ccc(NC(=O)c2ccco2)cc1NC(=O)CSc1nnc(-c2cccs2)n1C`, in experiment [1], the cell count was 379. Further, the inhibition in experiment [1] was -5.5% (inactive); in experiment [3] it was 24.1% (inactive); in experiment [7] it was 10.8% (inactive); in experiment [8], 14.1% (inactive). In addition, in experiment [2], the inhibition of aggregation was 16.8% (inactive). The figures for the nuclei count in experiment [2] and in experiment [3] were 89.1% and 98.1%, respectively. The fluorescence slope in experiment [4] is -0.394 (inactive). The NADPH fluorescence slope in experiment [5] is -5.8e-05 (inactive). In experiment [6], the slope was 0.00449 (inactive).

In the case of `CCOC(=O)c1oc2ccccc2c1NC(=O)c1cccc(OC)c1OC`, the cell count in experiment [1] amounted to 553. For the same compound, the inhibition is -14.1% (inactive) in experiment [1], 23.6% (inactive) in experiment [3], -0.203% (inactive) in experiment [7] and -6.33% (inactive) in experiment [8]. Further, the inhibition of aggregation in experiment [2] is -13% (inactive). For the same compound, the nuclei count was 104% in experiment [2] and 82.8% in experiment [3]. Further, in experiment [4], the fluorescence slope is -0.616 (inactive). In addition, the NADPH fluorescence slope in experiment [5] is -1.9e-05 (inactive). The slope in experiment [6] was 0.00654 (inactive).

`Cn1ccnc1SCC(=O)Nc1ccc2ccccc2c1`: the cell count in experiment [1] was determined as 228. In addition, the inhibition is 9.6% (inactive) in experiment [1], -14.1% (inactive) in experiment [3], 2.61% (inactive) in experiment [7] and -32.6% (inactive) in experiment [8]. In addition, the inhibition of aggregation in experiment [2] is 13.5% (inactive). In addition, the figures for the nuclei count in experiment [2] and in experiment [3] were 120% and 105%, respectively. The fluorescence slope in experiment [4] is -0.519 (inactive). The NADPH fluorescence slope in experiment [5] was -4.1e-05 (inactive). Further, in experiment [6], the slope was 0.00777 (inactive).

Turning to `Cc1ccc2c(c1)NC(=O)C(CC(=O)NCCN(CC(C)C)CC(C)C)O2` (centres undefined), the cell count in experiment [1] is 659. In addition, the inhibition in experiment [1] was 4.4% (inactive); in experiment [3] it was -11% (inactive); in experiment [7], -16.7% (inactive); in experiment [8], -6.31% (inactive). In addition, the inhibition of aggregation in experiment [2] is 7.8% (inactive). Further, the nuclei count is 102% in experiment [2] and 125% in experiment [3]. In experiment [4], the fluorescence slope is -0.584 (inactive). Also, the NADPH fluorescence slope in experiment [5] was 6e-06 (inactive). For the same compound, in experiment [6], the slope is 0.00608 (inactive).

As for `CCn1c(SCC(=O)c2ccc(OC)cc2)nnc1C(C)NC(=O)c1ccc(OC)cc1` (centres undefined), the cell count in experiment [1] is 449. The inhibition is -1.8% (inactive) in experiment [1], -41.9% (inactive) in experiment [3], -3.91% (inactive) in experiment [7] and 9.81% (inactive) in experiment [8]. In addition, the inhibition of aggregation in experiment [2] was 2.6% (inactive). The nuclei count in experiment [2] is 96.2%; in experiment [3], 129%. For the same compound, the fluorescence slope in experiment [4] is -0.409 (inactive). Further, the NADPH fluorescence slope in experiment [5] was 2.1e-05 (inactive). Besides, in experiment [6], the slope was 0.00558 (inactive).

A word on the inhibition: it is the change of the read-out against control, counted positive when it falls.

(Values after PubChem BioAssay.)
